Results on 91 molecules are retold here after PubChem BioAssay AID588492 (Sanford-Burnham Center for Chemical Genomics, 2011).

“And” between values parts separate entries of the source, which are not always exact repeats. Identical values can stand only once. The whole screen tested about 360,000 compounds, of which about 2,300 (0.64%) were called active. The sample holds actives, similar compounds and a random draw of the others, so the mix is not that of the screen.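 The calls were made as follows: active = compounds giving at least 50% protection of heart cells from peroxide-induced death in the single-dose screen, raw or plate-pattern-corrected value; inactive = the rest.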

This assay in a line: H9c2 cardiomyocyte survival under peroxide injury – uHTS, H9c2 cells, ATPLite luminescence, primary screen (AID 588492).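 Also: 0% = DMSO wells with peroxide and 100% = DMSO wells without peroxide.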 The settings on record: H9c2 cardiomyocytes, 2 h, at 20 µM, hits give high values.
Consider `CCCCN(CCCC)CCC(O)c1cc2c(Cl)cc(Cl)cc2c2cc(C(F)(F)F)ccc12` (stereo unspecified), for which the protection from H2O2 cell death was -33.9% (inactive). The value for `O=C(N/N=C/c1sc(N2CCCCC2)nc1-c1cccs1)c1cccnc1` was 56.3% (active). To `COC(=O)c1ccc(S(=O)(=O)NCc2ccccc2)n1C` belongs -1.9% (inactive); to `COc1ccccc1N(C)S(=O)(=O)c1ccc(Cl)c(C(=O)Nc2ccncc2)c1`, -8.6% (inactive); to `CCOc1cccc(-c2nnc(SCC(=O)NC3CC3)n2C)c1`, -1.8% (inactive). The value for `CCOC12CC(C)(C)CC(C)(CC3=C1C(=O)CC(C)(C)C3)C2` (stereo unspecified) was -0.9% (inactive); that for `CCOC(=O)N1CCN(Cc2oc(CO)cc(=O)c2O)CC1` was 13% (inactive). For `Cc1cc(NC(=O)OC(C)C)ccc1-c1ccc(NC(=O)OC(C)C)cc1C`, the protection from H2O2 cell death is 0.3% (inactive). The value for `O=C(Nc1cccc2cccnc12)c1ccc2sc([C@H]3C[C@H](O)[C@@H](CO)O3)nc2c1` was 76.9% (active); that for `CN(C)S(=O)(=O)c1ccc(NC(=O)COC(=O)c2n[nH]c3ccccc23)cc1` was -11.7% (inactive); that for `COCc1c(C(=O)N/N=C\c2cccnc2)nnn1-c1nonc1N` was -0.9% (inactive). To `COc1ccccc1C(=O)C(O)c1ccccc1OC` (stereo unspecified) belongs 1.8% (inactive); to `CCc1ccc(/C=N/NC(=O)c2nnn(-c3nonc3N)c2CN2CCc3ccccc32)cc1`, -2.2% (inactive); to `COc1cccc(-c2ccc(SCC(=O)N3CCN(c4ccccc4)CC3)nn2)c1`, 53.9% (active). To `COc1ccc(CN2CCC(c3nc4ccc(Cl)cc4[nH]3)CC2)cc1` belongs -3.8% (inactive).

For `CCOC(=O)Cc1csc(NC(=O)COc2ccc3c(C)cc(=O)oc3c2)n1`, the protection from H2O2 cell death is 71.2% (active).

With `C=CCn1c(-c2ccc(Cl)cc2)ccc(C#N)c1=O`, the protection from H2O2 cell death is -10% (inactive).

For `CC(=O)c1c(C)[nH]c(C(=O)OCC(=O)Nc2sc3c(c2C#N)CCCC3)c1C`, the protection from H2O2 cell death was -12.2% (inactive). Take `CCOC(=O)[C@H]1CCC[C@@H](NS(=O)(=O)c2ccc(NC(C)=O)cc2)C1`: the protection from H2O2 cell death was 3.9% (inactive). To `CN(C)C(CNC(=O)CCCOc1ccccc1)c1ccco1` (stereo unspecified) belongs 4.6% (inactive); to `Nc1c(N(CCO)C(=O)C2CCCCC2)c(=O)[nH]c(=O)n1Cc1ccccc1`, -1.8% (inactive); to `C[C@H]1Cn2cnc(C(=O)N[C@@H](Cc3c[nH]c4ccccc34)C(=O)OC(C)(C)C)c2C(=O)N1`, 99.5% (active). In the case of `COc1ccc(C(=O)Nc2ccc(C(=O)NCC3CCCO3)cc2)c(OC)c1OC` (stereo unspecified), the protection from H2O2 cell death was 10.2% (inactive). Take `Cc1ccc(NC(=O)Cn2cccc2C2=NC(c3ccccc3)CO2)c(C)c1` (stereo unspecified): the protection from H2O2 cell death is -6.9% (inactive). The value for `O=C(CCc1nnc(CCCCc2ccccc2)o1)NC(c1cccnc1)C(F)(F)F` (stereo unspecified) was 0.8% (inactive); that for `CCOC(=O)Cc1csc(SCC(=O)Nc2ccc(C)cc2F)n1` was -15.1% (inactive). The value for `CSc1nc(-c2ccccc2)nc(C(Cl)Cl)n1` was -2.9% (inactive); that for `COc1ccc(N2CCN(C(=O)COc3ccc4c(C)cc(=O)oc4c3)CC2)cc1` was 19.4% (inactive); that for `C[C@H](NC(=O)c1nc[nH]c1C(=O)NCC(=O)OC(C)(C)C)C(=O)OCc1ccccc1` was 41.9% (inactive).

Turning to `Cc1cc(C)n(C(=O)c2ccc(C)c(S(=O)(=O)N3CCOCC3)c2)n1`, the protection from H2O2 cell death was 15.2% (inactive). Turning to `Cc1ccc(S(=O)(=O)N(C)CC(=O)OCC(=O)Nc2ccccc2)cc1`, the protection from H2O2 cell death was -0.1% (inactive). Turning to `Cc1cc(C(=O)OCC(=O)NCc2ccco2)c(C)n1-c1ccccc1`, the protection from H2O2 cell death is -1.9% (inactive). The value for `[O-][n+]1ccc(OCc2ccccc2)cc1` was -5.2% (inactive); that for `COc1ccc(N(CC(=O)N/N=C/c2cccc3c2OCCO3)S(=O)(=O)c2ccc(NC(C)=O)cc2)cc1` was 26.2% (inactive). To `Cc1ccc(C(=O)N(CC(=O)NC2CCCC2)c2ccc(F)cc2)s1` belongs -2.3% (inactive).

On to `O=C(NCc1ccco1)c1cc(-c2cccnc2)nc2ccc(Cl)cc12`, for which the protection from H2O2 cell death was 74% (active). The value for `OCC1(Cc2ccccc2C(F)(F)F)CCN(Cc2cccc3cnccc23)CC1` was -2.8% (inactive); that for `CCC(=O)Nc1ccccc1C(=O)N1CCN(Cc2ccccc2)CC1` was 5.1% (inactive); that for `O=c1c2ccccc2ncn1/N=C/c1ccccc1` was -10.6% (inactive). The value for `Cn1cccc1C(=O)NC(=O)COC(=O)Cc1coc2ccc3ccccc3c12` was -3.6% (inactive); that for `Cn1c2c(c(=O)n(C)c1=O)C(c1cccc([N+](=O)[O-])c1)Nc1ccccc1O2` (stereo unspecified) was 61.2% (active); that for `CCN(CC(=O)NC(C)C)C(=O)CCNC(=O)c1ccc(Cl)cc1` was -0.7% (inactive). The value for `CCCCC(=O)Nc1cc(C)c2c(=O)oc3ccccc3c2n1` was 77.7% (active); that for `COc1ccc(NC(=O)CN(C)C(=O)CC2CCCCC2)cc1` was 0.1% (inactive).

On to `COc1ccc(-c2[nH]ncc2/C=N/NC(=O)c2cc(Br)ccc2O)c(OC)c1`, for which the protection from H2O2 cell death is 3.5% (inactive). The value for `CCOC(=O)CNC(=O)CSc1ccc2nnc(-c3cccnc3)n2n1` was -2.8% (inactive); that for `CN(C)CCNc1ccc(-c2n[nH]c(=O)c3ccccc23)cc1[N+](=O)[O-]` was 61.1% (active).

In the case of `Cc1cccc(N(C(=O)c2csnn2)C(C(=O)NCc2ccccc2)c2ccncc2)c1` (stereo unspecified), the protection from H2O2 cell death is 2.2% (inactive).

`CC(NC(=O)c1ccco1)C(=O)Nc1nc(-c2ccccn2)cs1` (stereo unspecified): the protection from H2O2 cell death is 10.4% (inactive).

Take `CCSc1nc(-c2ccc(OC)cc2)cc(-c2ccc(OC)cc2)c1C#N`: the protection from H2O2 cell death was -1% (inactive).

On to `CCOC(=O)c1sc(NC(=O)C2CSC3(C)CCC(=O)N23)nc1C` (stereo unspecified), for which the protection from H2O2 cell death was 4% (inactive). `O=C(CN(c1ccc2c(c1)OCCO2)S(=O)(=O)c1ccccc1)Nc1ccc2c(c1)OCO2`: the protection from H2O2 cell death is 79.8% (active). Take `O=C(CSc1ncn[nH]1)Nc1nc2c(F)c(F)c(F)cc2s1`: the protection from H2O2 cell death was -1.5% (inactive).

On to `COc1cc(CO)c(C2(CO)CCCC2)cc1OC`, for which the protection from H2O2 cell death was 2.5% (inactive). The value for `COc1cc(/C=N/NC(=O)c2cccnc2)ccc1OC(=O)c1cccc(Br)c1` was 27.2% (inactive); that for `CCOC(=O)Cc1csc(SCc2cc(=O)oc3cc(O)ccc23)n1` was 55.7% (active).

`Cc1ccc(-c2ccc(/C=N/NC(=O)CN3CCOCC3)o2)cc1[N+](=O)[O-]`: the protection from H2O2 cell death was 7.6% (inactive). Regarding `N#Cc1ccc(OCC(=O)Nc2nc(-c3ccccn3)cs2)cc1`, the protection from H2O2 cell death was 69.2% (active). Regarding `COc1ccc(Cl)cc1NC(=O)CCS(=O)(=O)c1cc2c(cc1C)NC(=O)CO2`, the protection from H2O2 cell death is 54.6% (active). To `O=C(Nc1nnc(-c2ccccc2)o1)c1cccc(S(=O)(=O)N2CCOCC2)c1` belongs 10.2% (inactive); to `Cc1ccc(S(=O)(=O)N2CCC(C(=O)N[C@@H](C)C(=O)NCCc3ccccc3)CC2)cc1`, 2% (inactive); to `COc1ccc(S(=O)(=O)N2CCN(CC(=O)NCC3(N4CCOCC4)CCCCC3)CC2)cc1`, 3% (inactive).

`Fc1ccc(-c2ccc(-c3nn4c(-c5ccco5)nnc4s3)o2)cc1`: the protection from H2O2 cell death was 98.7% (active).

On to `Cc1ccccc1Cn1c(C)c(C(=O)NCc2cccc(C(F)(F)F)c2)sc1=O`, for which the protection from H2O2 cell death was -2.6% (inactive).

Regarding `Nc1scc(-c2ccncc2)c1Cl`, the protection from H2O2 cell death is -2.7% (inactive).

Turning to `Cc1ccc(NC(=O)c2sc3nc(N)c(C#N)cc3c2N)cc1`, the protection from H2O2 cell death was -0.8% (inactive). To `COCCNC(=S)c1ccc(OC)cc1` belongs 5.4% (inactive); to `O=C(c1ccccc1)N1CCN(C(=O)c2cc3nc(-c4ccccc4)cc(C(F)(F)F)n3n2)CC1`, 11.3% (inactive). The value for `COc1ccc(-n2cc(-c3ccccc3)c3c(=S)nc[nH]c32)cc1` was 72.3% (active). To `COc1ccccc1Nc1ncnc2c1oc1ccccc12` belongs 7.1% (inactive); to `CN=c1scc(-c2cc(OC)ccc2OC)n1/N=C/c1c(C)[nH]c2ccccc12`, 0.4% (inactive); to `CC(=O)c1cccc(-c2cnc3c(NC=O)cc(-c4ccc(N(C)C)cc4)cn23)c1`, 34.4% (inactive). As to `COc1ccc(-c2cc(NC=O)c3ncc(-c4ccccc4)n3c2)cc1OC`, the protection from H2O2 cell death is 74.5% (active). The value for `O=C1CCN(Cc2ccc([N+](=O)[O-])cc2)CCN1[C@H](CO)Cc1ccccc1` was 0.1% (inactive); that for `O=C(Nc1ccccc1)c1cc2ccccc2[nH]1` was 3.8% (inactive); that for `CCn1c2ccc(F)cc2c2nnc(SCCN3CCOCC3)nc21` was 3.7% (inactive).

On to `O=C(CCCCO)c1ccc(O)c(Cl)c1`, for which the protection from H2O2 cell death was 15.5% (inactive). To `COc1ccc(CN(C)C(=O)c2cc(-c3ccc(C)cc3C)nc3ccccc23)c(OC)c1OC` belongs 48.9% (inactive).

As for `Cc1nc(N2CCN(c3ccccn3)CC2)c2c(C)c(C(=O)Nc3ccc(F)c(Cl)c3)sc2n1`, the protection from H2O2 cell death is 31.9% (inactive).

As for `O=C(OCCOCn1cc(Br)c(=O)[nH]c1=O)c1ccccc1`, the protection from H2O2 cell death was 7.1% (inactive). The value for `Cc1ccc(S(=O)(=O)/N=C2\C=C(NS(=O)(=O)c3ccc(C)cc3)C(=O)c3ccccc32)cc1` was -17.9% (inactive); that for `CCN1C(=O)[C@@H]2[C@@H]3CN(S(=O)(=O)c4ccccc4C)[C@@H](c4ccc(Cl)cc4)[C@@H]3C(=O)C[C@@H]2C1=O` was 8.3% (inactive).

As for `CC(OC(=O)CNC(=O)c1cccc(F)c1)C(=O)NC1CCCCC1C` (stereo unspecified), the protection from H2O2 cell death was 2% (inactive). To `CSCCC(c1nnnn1Cc1ccccc1)N1CCN(C/C=C/c2ccccc2)CC1` (stereo unspecified) belongs -2% (inactive); to `CS(=O)(=O)N1CCc2nc(-c3ccccc3)sc2C1`, -1.4% (inactive). The value for `COC(=O)[C@H]1[C@H]2C[C@H]3c4[nH]c5ccccc5c4CCN3C[C@@H]2CC[C@@H]1O` was -2.1% (inactive) and 1% (inactive); that for `CCN(CC(=O)NC(=O)NCc1ccccc1)Cc1nc2ccccc2c(=O)[nH]1` was 7.1% (inactive); that for `CCOc1cccc(-c2nn3c(-c4ccccn4)nnc3s2)c1` was 68% (active).

As to `COc1ccc(NS(=O)(=O)c2ccc(C)c(C(=O)NCC(c3cccs3)N3CCOCC3)c2)cc1` (stereo unspecified), the protection from H2O2 cell death was -1.3% (inactive). For `CC(C)C(=O)N1CCN(c2nc(-c3ccccc3)c3c(c2C#N)CC(C)(C)OC3)CC1`, the protection from H2O2 cell death was 15.1% (inactive).

As to `O=C(OC1CCOC1=O)c1ccc(-c2nc3ccccc3s2)s1` (stereo unspecified), the protection from H2O2 cell death was -18.2% (inactive).
